MCF10A rerep: A quantitative high throughput screen for small molecules that induce DNA re-replication in MCF 10a normal breast cells; actives 2.9% (n = 350,000); Potency, µM (doses to about 46.1 µM), hits mostly activators; MCF 10A DNA re-replication, Hoechst nuclear intensity, 48 h; note: nearly all actives have a fitted effect of over 50% in size
SW480 rereplic: A quantitative high throughput screen for small molecules that induce DNA re-replication in SW480 colon adenocarcinoma cells; SW480 DNA re-replication, Hoechst DNA content imaging, 48 h; Potency, µM (doses to about 46.1 µM), usual class: activators; actives 1.8% (n = 340,000); note: nearly all actives have a fitted effect of over 55% in size
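Image-based read-out: total Hoechst fluorescence of nuclei (405 nm excitation, 500-530 nm emission), with hits raising the fraction of high-intensity nuclei. SW480 colon cells incubated 48 hr with compounds at 37 C.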
KB-V1 cytotox: qHTS assay for MDR1-selective chemotherapeutics: Primary screen using the drug-selected MDR subline cells KB-V1. KB-V1 MDR cells viability, CellTiter-Glo, 72 h. Potency, µM (highest dose often 46.1 µM), most hits filed as cytotoxic. actives 3.4% (n = 400,000). AID 1347076, 2019; note: nearly all actives have a fitted effect of over 60% in size
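Cells of the MDR subline KB-V1 are plated, dosed with compound at multiple concentrations, and incubated 72 h at 37 degrees C; CellTiter-Glo is then added and luminescence read after 10 min.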
KB-3-1 cytotox: qHTS assay for MDR1-selective chemotherapeutics: Primary screen using the parental adenocarcinoma cell KB-3-1; KB-3-1 viability, CellTiter-Glo ATP luminescence, 72 h; Potency, µM (series often up to 46.1 µM), usual class: cytotoxic; actives 1.4% (n = 400,000); note: nearly all actives have a fitted effect of over 60% in size
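Cytotoxicity in the drug-sensitive parental line KB-3-1 was scored as loss of CellTiter-Glo luminescence following 72 h incubation with compound. Values come from curve fitting of normalized concentration-response data.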
PINK1 expr mod: A Quantitative High throughput Screen to Identify Chemical Modulators of PINK1 Expression; AID 624263, 2012; Potency, µM (highest dose often 76.6 µM), hits mostly activators; actives 0.2% (n = 410,000); PINK1 immunofluorescence, high-content cytometry, 24 h; active = well fitted activation curve with a large enough effect; inconclusive = small, poorly fitted or top-dose-only effect; cell line not stated here; note: nearly all actives have a fitted effect of over 65% in size
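Stable cell line treated 24 h with compounds at 5 concentrations (CCCP controls), then fixed and immunostained for PINK1 plus nuclear and cell stains; PINK1 immunofluorescence quantified by laser-scanning microplate cytometry.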
Each line names hits and unclear results; the compound was inactive in the other large screens; ! = a repeat was not active. This is a sample that favours compounds with a hit; in the whole collection about 6.7% have one here. Unless noted, calls come from the whole dose curve; as a rule, active = well fitted curve in the direction sought with a large enough effect; inconclusive = small, poorly fitted or top-dose-only effect, or another doubt; inactive = no such curve, though single readings can be large; an effect the other way counts as inactive or inconclusive.

CCCS(=O)(=O)NC(=O)C1(C)CCCN(C(=O)CSc2ccccc2)C1 (stereo not drawn)	none (no result: MCF10A rerep, SW480 rereplic)
CC(=O)O[C@]1(C(C)=O)CC[C@H]2[C@@H]3C[C@H](C)C4=CC(=O)CC[C@]4(C)[C@H]3CC[C@@]21C	MCF10A rerep inconclusive, SW480 rereplic inconclusive, KB-V1 cytotox inconclusive, PINK1 expr mod 31.6µM
CCN(CC)CCN(C(=O)c1ccc(C(=O)c2ccccc2)cc1)c1nc2cc3c(cc2s1)OCO3	none
COc1ccc(CN2C(=O)C(CC(=O)NCCN3CCOCC3)CC(C(=O)N3CCOCC3)=C2C)cc1 (stereo not drawn)	none (no result: MCF10A rerep, SW480 rereplic)
Nc1ccc(NC(=O)c2cccc(C(=O)Nc3ccc(N)cc3Cl)c2)c(Cl)c1	MCF10A rerep inconclusive, SW480 rereplic inconclusive, KB-V1 cytotox inconclusive, KB-3-1 cytotox inconclusive
CN1CCN(c2ncnc3c2ncn3[C@H]2CN(Cc3ccc4c(c3)OCO4)C[C@@H](CO)O2)CC1	none (no result: MCF10A rerep, SW480 rereplic)
COc1ccc(CN(C(=O)c2ccco2)c2ccc(C)c(C)c2)cc1	MCF10A rerep 10µM, SW480 rereplic 16µM, KB-V1 cytotox inconclusive, KB-3-1 cytotox 16µM
COc1ccc(C(=O)NCC(c2cccs2)S(=O)(=O)c2ccc(F)c(C)c2)cc1 (stereo not drawn)	none (no result: MCF10A rerep, SW480 rereplic)
O=C(NCc1ccccc1Br)c1ccc2c(c1)nc1n2CCOC1	KB-V1 cytotox inconclusive (no result: MCF10A rerep, SW480 rereplic)
CCc1ccc(S(=O)(=O)/N=C2\C=C(Nc3ccc(C(=O)O)cc3)C(=O)c3ccccc32)cc1	MCF10A rerep 4.61µM, SW480 rereplic 9.2µM, KB-3-1 cytotox inconclusive
O=C(COC(=O)/C(=C/c1cccs1)c1cccs1)NC(c1ccccc1)c1ccccc1	KB-V1 cytotox 8.2µM
CC(=O)Nc1c(C(=O)O)ccc(C)c1OCc1ccccc1	none
CN1/C(=C/C=C(/C#N)C(N)=O)C(C)(C)c2ccccc21	MCF10A rerep 5µM, SW480 rereplic 6.3µM, KB-V1 cytotox inconclusive, KB-3-1 cytotox 2.6µM
C[n+]1ccc(C(c2c[nH]c3ccccc23)c2cc[n+](C)c3ccccc23)c2ccccc21	KB-3-1 cytotox 1.5µM (no result: MCF10A rerep, SW480 rereplic, PINK1 expr mod)
O=C(N/N=C/c1cc(Br)cc(Br)c1O)c1cccc(N2CCCC2=O)c1	MCF10A rerep inconclusive, SW480 rereplic 8.2µM, KB-3-1 cytotox inconclusive
COC(=O)CCN(c1ccccc1)C(CNS(=O)(=O)c1ccccc1)c1ccccc1 (stereo not drawn)	none (no result: MCF10A rerep, SW480 rereplic)
COC(=O)Cn1c(C2CC(=O)N(c3c(C)cccc3C)C2)nc2ccccc21 (stereo not drawn)	none (no result: MCF10A rerep, SW480 rereplic)
O=C(COC(=O)c1ccc([N+](=O)[O-])o1)Nc1ccc(N2CCOCC2)cc1	KB-V1 cytotox inconclusive
COc1cccc2c(=O)c3ccoc3n(C)c12	none
CCCc1nc2ccccc2c(=O)n1NC(=O)c1c(O)c2ccccc2n(C)c1=O	KB-V1 cytotox 5.8µM, KB-3-1 cytotox 15µM
Cn1c(N2CCN(S(=O)(=O)c3ccc(F)cc3)CC2)nc2ccccc21	KB-V1 cytotox inconclusive
COc1cccc(NC(=O)CSc2nc3ccccc3c(=O)n2CCCC(=O)NCC2CCCO2)c1 (stereo not drawn)	none
CN1/C(=C\C=N\O)C(C)(C)c2ccccc21	none
OCC1OC(n2cnc3c(NCc4ccco4)ncnc32)C(O)C1O (stereo not drawn)	MCF10A rerep 1.03µM, SW480 rereplic 8.2µM, KB-V1 cytotox inconclusive, KB-3-1 cytotox 13µM!
CCOC(=O)c1cnc2ccc(OCC)cc2c1NCc1ccccc1OC	MCF10A rerep inconclusive, KB-V1 cytotox 7.31µM, KB-3-1 cytotox inconclusive, PINK1 expr mod inconclusive
COc1ccc(/C=C2/Sc3ccc(C(=O)NCCCN4CCOCC4)cc3NC2=O)cc1OC	MCF10A rerep 18µM, SW480 rereplic 21µM, KB-3-1 cytotox inconclusive
COC(=O)C[C@H]1CC[C@H](NS(=O)(=O)c2cn(C)cn2)[C@@H](CO)O1	none (no result: MCF10A rerep, SW480 rereplic, PINK1 expr mod)
CCOC(=O)c1sc(Nc2nc3ccc(OC)cc3s2)cc1C	MCF10A rerep 18µM, SW480 rereplic inconclusive, PINK1 expr mod inconclusive
CCOC(=O)Nc1cccc(OCC(=O)Nc2ccccc2OCC)c1	KB-V1 cytotox 6.5µM
CCCC1S/C(=N/N=C/c2ccc(OC)cc2)N(Cc2ccc(OC)cc2)C1=O (stereo not drawn)	KB-V1 cytotox 16.4µM
COc1ccc(C(C)=O)cc1CSc1nnc(C)n1-c1ccccc1	KB-V1 cytotox 20.6µM

Assay outcomes (PubChem)
